Shown is part of a subset that was picked to be rich in the strongest signals.
Experiments:
Assay in all cases: glycan array binding signal (z-score within array); higher = stronger binding
Details in all cases: glycan notation: IUPAC condensed, linker removed
[1] = target: Fuc(a1-2)Gal
Procedure, shortened: (§1)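 The Consortium for Functional Glycomics database supplied 3228 glycan arrays, of which those lacking an available protein sequence were dropped. The binding signal, a within-array Z-score, was averaged across arrays of the same protein sequence and across linkers. Negative scores can be read as non-binding.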

[2] = target: Fuc(a1-2)Gal(b1-3)[Fuc(a1-4)]GlcNAc(b1-2)Man(a1-3)[Fuc(a1-2)Gal(b1-3)[Fuc(a1-4)]GlcNAc(b1-2)Man(a1-6)]Man(b1-4)GlcNAc(b1-4)GlcNAc
Procedure, shortened: as §1

[3] = target: Fuc(a1-2)Gal(b1-3)[Fuc(a1-4)]GlcNAc(b1-3)[Gal(b1-4)GlcNAc(b1-6)]Gal(b1-4)Glc
Procedure, shortened: as §1

[4] = target: Fuc(a1-2)Gal(b1-4)[Fuc(a1-3)]GlcNAc(b1-2)[Fuc(a1-2)Gal(b1-4)[Fuc(a1-3)]GlcNAc(b1-4)]Man(a1-3)[Fuc(a1-2)Gal(b1-4)[Fuc(a1-3)]GlcNAc(b1-2)Man(a1-6)]Man(b1-4)GlcNAc(b1-4)GlcNAc
Procedure, shortened: as §1

[5] = target: Fuc(a1-2)Gal(b1-4)[Fuc(a1-3)]GlcNAc(b1-3)GalNAc
Procedure, shortened: as §1

[6] = target: Fuc(a1-2)Gal6S(b1-4)Glc6S
Procedure, shortened: as §1

[7] = target: Fuc(a1-3)GlcNAc
Procedure, shortened: as §1

[8] = target: Fuc(a1-3)[Gal(b1-4)]GlcNAc
Procedure, shortened: as §1

[9] = target: Fuc(a1-3)[Gal(b1-4)]GlcNAc(b1-6)GalNAc
Procedure, shortened: as §1

[10] = target: Fuc(a1-3)[Gal(b1-4)]GlcNAc(b1-6)[Gal(b1-3)GlcNAc(b1-3)]Gal(b1-4)Glc
Procedure, shortened: as §1

[11] = target: Gal(a1-3)Gal(b1-4)GlcNAc
Procedure, shortened: as §1

[12] = target: Gal(b1-3)GalNAc(a1-3)[Fuc(a1-2)]Gal(b1-4)GlcNAc
Procedure, shortened: as §1

[13] = target: Gal(b1-3)GlcNAc(b1-3)Gal(b1-4)Glc
Procedure, shortened: as §1

[14] = target: Gal(b1-3)[Neu5Ac(a2-6)]GalNAc
Procedure, shortened: as §1

[15] = target: Gal(b1-4)Glc6S
Procedure, shortened: as §1

[16] = target: Gal(b1-4)GlcNAc
Procedure, shortened: as §1

[17] = target: Gal(b1-4)GlcNAc(b1-2)Man
Procedure, shortened: as §1

[18] = target: Gal(b1-4)GlcNAc(b1-3)Gal(b1-4)[Fuc(a1-3)GlcNAc(b1-6)]Gal(b1-4)Glc
Procedure, shortened: as §1

[19] = target: Gal3S(b1-4)Glc6S
Procedure, shortened: as §1

[20] = target: Gal3S6S(b1-4)GlcNAc
Procedure, shortened: as §1

[21] = target: Gal4S6S(b1-4)GlcNAc
Procedure, shortened: as §1

[22] = target: GalNAc(b1-3)Gal
Procedure, shortened: as §1

[23] = target: GalNAc(b1-4)GlcNAc(b1-2)Man(a1-3)[GalNAc(b1-4)GlcNAc(b1-2)Man(a1-6)]Man(b1-4)GlcNAc(b1-4)GlcNAc
Procedure, shortened: as §1

[24] = target: GlcNAc(a1-4)Gal(b1-4)GlcNAc(b1-3)Gal(b1-4)[Fuc(a1-3)]GlcNAc(b1-3)Gal(b1-4)[Fuc(a1-3)]GlcNAc
Procedure, shortened: as §1

[25] = target: GlcNAc(a1-6)Gal(b1-4)GlcNAc
Procedure, shortened: as §1

[26] = target: GlcNAc(b1-2)[GlcNAc(b1-6)]Man(a1-6)[GlcNAc(b1-2)Man(a1-3)]Man(b1-4)GlcNAc(b1-4)GlcNAc
Procedure, shortened: as §1

[27] = target: Man(b1-4)GlcNAc
Procedure, shortened: as §1

[28] = target: Neu5Ac(a2-3)Gal(b1-3)[Fuc(a1-4)]GlcNAc(b1-3)Gal(b1-3)[Fuc(a1-4)]GlcNAc
Procedure, shortened: as §1

[29] = target: Neu5Ac(a2-3)Gal(b1-4)GlcNAc(b1-3)Gal(b1-4)GlcNAc
Procedure, shortened: as §1

[30] = target: Neu5Ac(a2-3)Gal(b1-4)GlcNAc(b1-3)Gal(b1-4)[Fuc(a1-3)]GlcNAc
Procedure, shortened: as §1

[31] = target: Neu5Ac(a2-3)Gal(b1-4)[Fuc(a1-3)]GlcNAc(b1-6)[Gal(b1-3)]GalNAc
Procedure, shortened: as §1

[32] = target: Neu5Ac(a2-6)Gal(b1-4)GlcNAc(b1-2)Man(a1-3)[Gal(b1-4)GlcNAc(b1-2)Man(a1-6)]Man(b1-4)GlcNAc(b1-4)GlcNAc
Procedure, shortened: as §1

[33] = target: Neu5Ac(a2-6)GlcNAc(b1-4)GlcNAc
Procedure, shortened: as §1

[34] = target: Neu5Gc(a2-3)Gal(b1-3)[Fuc(a1-4)]GlcNAc
Procedure, shortened: as §1

B1: Protectin (Homo sapiens), P13987 (protein)
chain: MGIQGGSVLFGLLLVLAVFCHSGHSLQCYNCPNPTADCKTAVNCSSDFDACLITKAGLQVYNKCWKFEHCNFNDVTTRLRENELTYYCCKKDLCNFNEQLENGGTSLSEKTVLLLVTPFLAAAWSLHP
glycan array binding signal (z-score) [1]: -0.701
glycan array binding signal (z-score) [2]: 3.68
glycan array binding signal (z-score) [3]: -0.784
glycan array binding signal (z-score) [4]: 2.73
glycan array binding signal (z-score) [5]: 3.6
glycan array binding signal (z-score) [6]: -0.108
glycan array binding signal (z-score) [7]: -0.062
glycan array binding signal (z-score) [8]: 0.55
glycan array binding signal (z-score) [9]: 2.63
glycan array binding signal (z-score) [10]: -0.354
glycan array binding signal (z-score) [11]: 1.53
glycan array binding signal (z-score) [12]: -0.989
glycan array binding signal (z-score) [13]: 2.77
glycan array binding signal (z-score) [14]: 0.383
glycan array binding signal (z-score) [15]: 0.209
glycan array binding signal (z-score) [16]: 0.172
glycan array binding signal (z-score) [17]: 0.267
glycan array binding signal (z-score) [18]: -0.518
glycan array binding signal (z-score) [19]: -0.411
glycan array binding signal (z-score) [20]: -0.261
glycan array binding signal (z-score) [21]: 0.014
glycan array binding signal (z-score) [22]: -1.36
glycan array binding signal (z-score) [23]: 2.58
glycan array binding signal (z-score) [24]: 6.43
glycan array binding signal (z-score) [25]: -0.166
glycan array binding signal (z-score) [26]: -0.347
glycan array binding signal (z-score) [27]: -0.439
glycan array binding signal (z-score) [28]: 3.13
glycan array binding signal (z-score) [29]: 0.462
glycan array binding signal (z-score) [30]: 0.647
glycan array binding signal (z-score) [31]: -0.153
glycan array binding signal (z-score) [32]: -1.94
glycan array binding signal (z-score) [33]: -0.361
glycan array binding signal (z-score) [34]: 0.087
